{"source": "PubChem BioAssay (NCI)", "note": "About 83,000 compounds went through this panel and 20% of them were active in at least one assay; those are over-represented in the sample as a whole.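 For each line, cells grew in 96-well plates with the test compound present at a single concentration for 48 hours.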 Values without a mark were called inactive. Activity calls are given as the source filed them."}
{"test_system": "M14 melanoma", "experiment": "NCI-60 one-dose screen, 48 h (100 = growth as untreated, 0 = no growth, -100 = all killed)", "settings": "10 µM unless noted", "procedure": "Growth inhibition of the M14 human tumor cell line is measured as a screen for anti-cancer activity. Cells are grown in 96 well plates and exposed to the test compound for 48 hours. Compounds are tested at a single concentration, which is 10^-5 M for most compounds. The reported endpoint is percent growth (GI% or GIPRCNT), where numbers from 0 - 100% represent growth inhibition, and numbers from -100% - 0 represent cell death. For example, a value of 40 represents 60% growth inhibition. A value of 0 means no net growth occurred over the course of the experiment. A value of -40 indicates 40% of cells at the beginning of the experiment died by the end of the experiment. A value of -100 means all cells are dead at the end of the experiment.\nNCI-60 Human Tumor Cell Lines Screen was performed using the standard one-dose NCI protocol, which is described in more detail at https://dtp.cancer.gov/discovery_development/nci-60/default.htm.\nCompounds with GIPRCNT values below 10 were considered active. Activity score was based on GIPRCNT using the following formula: […]\nScore is 0 for GIPRCNT values of 100 or above, 50 for GIPRCNT values of 0, and 100 for GIPRCNT values of -100."}
{"smiles": "COC(=O)C(=[N+]=[N-])C(=O)c1ccc([N+](=O)[O-])o1", "growth": "89.6%"}
{"smiles": "O=C1Nc2ccc(Br)cc2C1=O", "growth": "98.4%"}
{"smiles": "O=C(c1ccccc1)C(O)C(Br)(CBr)c1ccccc1", "note": "(stereo not given)", "growth": "82.6%"}
{"smiles": "CCCCCCCCCCCC[S+](C)CC(=O)[O-]", "note": "(stereo not given)", "growth": "43.7%"}
{"smiles": "Cc1cc2nc(CC(=O)c3ccncc3)c(=O)[nH]c2cc1C", "growth": "106%"}
{"smiles": "CC(C)(C)c1ccc(O)c(Br)c1", "growth": "95.8%"}
{"smiles": "COC(=O)[C@]1(C)CCC[C@]2(C)c3ccc(C(C)C)cc3C(=O)[C@@H](Br)[C@@H]12", "growth": "90.6%"}
{"smiles": "COC(=O)c1ccc(=O)c2nc3/c(=C/O)c(O)cc(=O)c3[nH]c12", "growth": "26.8%"}
{"smiles": "CCCCCCCCCCCCCCCCCC1=NCCCN1CCO", "growth": "99.7%"}
{"smiles": "CN(C)CC(C)(CN(C)C)C(=O)/C=C/c1c(Cl)cccc1Cl", "growth": "12.7%"}
{"smiles": "Cc1nnc(N/N=C/c2ccc([N+](=O)[O-])o2)[nH]c1=O", "growth": "26.2%"}
{"smiles": "Cc1nc(Sc2nc3ccc([N+](=O)[O-])cc3s2)sc1C", "growth": "11.5%"}
{"smiles": "NCCCN(CCCN)CCCNCc1c2ccccc2c(CNCCCN(CCCN)CCCN)c2ccccc12", "growth": "98.8%"}
{"smiles": "C=C(C(N)=O)C(N)C(=O)O", "note": "(stereo not given)", "growth": "90.7%"}
{"smiles": "O=C(/C=C/C(Cl)(Cl)Cl)Nc1ccc(Cl)cc1", "growth": "105%"}
{"smiles": "S=C(SSC(=S)N1CCOCC1)N1CCOCC1", "growth": "55.5%"}
{"smiles": "CCCCCCCCc1cc(Cl)c(O)c(Cl)c1", "growth": "107%"}
{"smiles": "C(=N\\Nc1ccc2ccccc2n1)/c1ccccn1", "growth": "-8.17% (active)"}
{"smiles": "Oc1ccc(Cl)cc1Cc1cc(Cl)ccc1O", "growth": "25.2%"}
{"smiles": "Nc1cc(-c2ccccc2)ccc1O", "growth": "103%"}
{"smiles": "CCc1cccc(CC)c1N1C(=O)C=CC1=O", "growth": "86.6%"}
{"smiles": "CC(C)N=C(N)/N=C(\\N)Nc1ccc2ccc3ccccc3c2c1", "growth": "-76.8% (active)"}
{"smiles": "Oc1ccc(Cl)cc1C(c1cc(Cl)ccc1O)C(Cl)(Cl)Cl", "growth": "0.872% (active)"}
{"smiles": "Cc1ccc(N2C(=O)C=CC2=O)cc1", "growth": "101%"}
{"smiles": "CCOC(=O)c1cc(CC)sc1NC(=O)CC(C)=O", "growth": "88.6%"}
{"smiles": "Nc1ccc(C(=O)/C=C/c2ccccc2)cc1", "growth": "80.4%"}
{"smiles": "CN=C(N)N/N=C(\\c1ccccc1)c1ccc(Br)cc1", "growth": "-13.1% (active)"}
{"smiles": "CC(=O)c1c(O)c(C)c(O)c2c1OC1=CC(=O)C(C(C)=O)C(=O)C12C", "note": "(stereo not given)", "growth": "67.6%"}
{"smiles": "COc1ccc(NC(=O)/C(=C/N2C(=O)/C(=C/c3ccc(OC)c(OC)c3)NC2=S)C(C)=O)cc1", "growth": "53.8%"}
{"smiles": "CN1CSC(=S)N(Cc2ccccc2)C1", "growth": "92%"}
{"smiles": "CCCOC(=O)c1nc(N(CC2CCCCC2)C(=O)NC)sc1/N=C/c1ccccc1", "growth": "6.82% (active)"}
{"smiles": "CC(C)(C)c1ccc(O)c(-c2ccccc2)c1", "growth": "121%"}
{"smiles": "CC(C)c1ccc(Nc2n[nH]c(=S)s2)cc1", "growth": "93.5%"}
{"smiles": "NNc1cccc([N+](=O)[O-])c1", "growth": "99.9%"}
{"smiles": "CC1C(c2ccccc2)OCCN1C(=S)Nc1ccc(S(=O)(=O)N2CCCCC2)cc1", "note": "(stereo not given)", "growth": "94.5%"}
{"smiles": "Fc1ccc(NCCS)cc1", "growth": "103%"}
{"smiles": "COc1cc(/C=C2\\SC(=S)N(/C=C/c3nc4ccccc4[nH]c3=O)C2=O)cc(OC)c1OC", "growth": "75.4%"}
{"smiles": "COC1=CC(=O)c2c(O)c3c(c(O)c2C1=O)CC(C)(O)OC3", "note": "(stereo not given)", "growth": "-52.4% (active)"}
{"smiles": "CCCCCCCCCCCCCCCc1ccc(C(=O)C[n+]2ccccc2)cc1", "growth": "-90.4% (active)"}
{"smiles": "COc1c(C)c2c(c(O)c1C/C=C(\\C)CCC(=O)O)C(=O)OC2", "growth": "20.4%"}
